# Data: PubChem BioAssay (NCI)
# This is part of a sample that, as a whole, favours compounds with a hit. Of some 83,000 tested, about 20% had one in any assay.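 Treatment: one concentration, 48 hours, 96-well format. Scoring: percent growth, with anything below 10 considered active.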 A number with no mark means an inactive call. Active and inactive are the calls of the source.
# Test system: NCI-H322M lung
# Assay: NCI-60 one-dose screen, 48 h (100 = growth as untreated, 0 = no growth, -100 = all killed)
# Settings: 10 µM unless noted
row,Compound,growth
1,Nc1ccc(CCCCc2ccccc2)c(Cl)c1,85%
2,Nc1ccc(S(=O)(=O)Nc2ccsc2-c2nc(-c3ccccc3)no2)cc1,83.3%
3,C=C(CNCCc1ccc(O)cc1)[C@@H]1CC[C@]2(COC3CCCCO3)CC[C@]3(C)[C@H](CC[C@@H]4[C@@]5(C)CCC(NCCO)C(C)(C)[C@@H]5CC[C@]43C)[C@@H]12 (some centres not stated),-96.5% (active)
4,OC(COc1cccc2ccccc12)CN1CCN(c2ccccc2)CC1 (configuration not stated),99.7%
5,Cc1[nH]c(-c2nc3ccccc3[nH]2)c(C)c1C(=O)N1CCc2sccc2C1,98.6%
6,CC(C)n1nc(C#Cc2cccc(NC(=O)c3cccc(C(F)(F)F)c3)c2)c2c(N)ncnc21,-18.3% (active)
7,Cc1cc(NS(=O)(=O)c2ccccc2)c(OS(=O)(=O)c2ccccc2)cc1C,110%
8,OCCCCc1nccc2c1[nH]c1ccccc12,88.9%
9,C=C(C)[C@@H]1CC[C@]2(CNCCO)CC[C@]3(C)[C@H](CC[C@@H]4[C@@]5(C)CCC(N)[C@@](C)(CO)[C@@H]5CC[C@]43C)[C@@H]12 (some centres not stated),47.5%
10,OC(c1cccc(OCc2ccccc2)c1)c1nnc(-c2ccccc2)o1 (configuration not stated),120%
11,Cl.[Pt].[c-]1ccccc1-c1ccccn1.c1ccc(P(c2ccccc2)C([PH+](c2ccccc2)c2ccccc2)[PH+](c2ccccc2)c2ccccc2)cc1,12.5%
12,COc1cc2c(c(OC)c1OC)C(=O)/C(=C/c1cc(C)c(O)c(C)c1)S2,40.8%
